From PubChem BioAssay AID485298 (National Center for Advancing Translational Sciences (NCATS), 2010)
Values joined by “and” are separate entries in the source; they are usually repeats but may differ in a detail not shown here. Equal values may be shown once. Hit rate of the full screen: of about 320,000 compounds, about 740 (0.23%) were called active. Where a call stands in place of a potency, no number is given. Another 2% or so got no clear call; they are omitted. Calls follow the shape of the dose curve; as a rule, active = well fitted activation curve with a large enough effect; inconclusive = small, poorly fitted or top-dose-only effect; inactive = no such curve, though single readings can be large or run the other way. Many of the other results were omitted from the sample, so actives are more common in it than they were. Some structures have more than one record in an assay (separate samples or runs), and their calls can disagree.

Test: qHTS Assay for Small Molecule Inhibitors of Mitochondrial Division or Activators of Mitochondrial Fusion; also: nearly all actives have a fitted effect of over 45% in size
Settings: S. cerevisiae fusion-defective mutant growth rescue, CellTiterGlo 48 h; series mostly up to 46.1 µM
From the text: NIH Chemical Genomics Center [NCGC] NIH Molecular Libraries Probe Production centers Network [MLPCN] MLPCN Grant: MH081279-01 Assay Submitter (PI): Jodi M. Nunnari NCGC Assay Overview: The budding yeast S. cerevisiae is a powerful system to study mitochondrial fusion. Unlike other organisms, yeast cells without functional mitochondrial DNA (mtDNA) can be propagated and studied as long as they maintain a mitochondrial compartment and are provided with a fermentable carbon source. When mitochondrial fusion is blocked in yeast, mitochondrial tubules rapidly fragment and division continues unopposed. Under conditions where fusion is compromised in mammalian cells, nearly identical changes in mitochondrial structure have been observed. Thus, these findings indicate that steady state mitochondrial structure in cells is a characteristic and specific indicator of fusion activity. Mounting evidence has pointed to a connection between mitochondrial dynamics and apoptosis in mammalian cells. These studies indicate that in mammalian cells mitochondrial dynamics are more integrated into cellular processes than in yeast cells and have evolved not only to distribute the organelle but also to aid in the regulation of cellular homeostasis. Mitochondrial fusion proteins attenuate apoptosis by inhibiting the release of cytochrome c from mitochondria, in part by controlling cristae structures. Thus, small molecules that inhibit mitochondrial […] may promote apoptosis and potentially act as novel chemotherapeutics and stimulation of apoptosis has become an attractive target of anti-cancer therapies. To identify inhibitors of mitochondrial division, we exploit the growth phenotypes of mitochondrial fusion-defective mutants. The temperature sensitive fusion alleles, such as fzo1-1 and mgm1-5, cause mitochondrial membranes to fragment in cells under non-permissive conditions and cells lose mtDNA, and are unable to grow in the presence of non-fermentable carbon source glycerol. Inhibiting mitochondrial division rescues growth. We have developed and optimized a luminescence cell viability assay in 1536 well format for the identification of inhibitors in the yeast mitochondrial fusion-defective assay.
The yeast glycerol stocks where kindly supplied by the laboratory of Dr. Jodi Nunnari, University of California, Davis. All yeast glycerol stock solutions were stored in single use aliquots at -80C. The CellTiterGlo luminescence reagent, containing luciferase and luciferin, were purchased from Promega, and the reagents were stored according to manufacturer's instructions. The Buffer components for the YPEG yeast growth medium were purchased from Sigma-Aldrich (St. Louis, MO). YPEG growth medium: 1% (w/v) yeast extract, 2% (w/v) Bacto-peptone, 3% Ethanol, 3% glycerol, 0.4mM Tryptophan, 0.36mM Adenine. qHTS Assay Protocol: 1.#Dispense 2.5 ul yeast growth medium per 1536 well plate. 2.#Transfer 23 nl per well of compound to plate. 3.#Dispense 2.5 ul yeast solution at appropriate seeding density per well. 4.#Incubate for 48 hours at 37C. 5.#Dispense 5 ul of CellTiterGlow solution per well. 6.#Incubate at ambient for 10 minutes. 7.#Read using bio-luminescence protocol on Viewlux.
Potency is read from the fitted curve at half-maximal effect.

SMILES	Potency
CCC(=O)Nc1ccc(-c2ccc(N3CCCCC3)nn2)cc1	17.8 µM (active)
CCCC1=Nc2cc(C(=O)NCCN3CCCC3)ccc2Sc2ccccc21	inactive
COCCNC(=S)N/N=C/c1c(C)[nH]c2ccccc12	inactive
CCCN1C(=O)C(O)(CC(=O)c2ccc(CC)cc2)c2cc(Br)ccc21 (centres undefined)	inactive
CN(C)C(=O)c1ccc2c(c1)C1C3CCC(C3)C1C(c1ccccc1)N2 (centres undefined)	12.6 µM (active)
Cc1ccsc1/C=C1\SC(N2CCOCC2)=NC1=O	inactive
CS(=O)(=O)N1CCN=C1SCc1ccc(F)cc1	inactive
CN(C)/C=C1/Nc2ccccc2C1=O	inactive
Cc1ccc(-n2c(SCC(=O)Nc3ncc(Cl)cc3Cl)nc3ccccc32)cc1	15.8 µM (active)
COc1ccc(CCNC(=O)CN2C(=O)CCSc3ccccc32)c(OC)c1	inactive
CSCCC(NC(=O)c1ccco1)C(=O)Nc1cc(C)ccn1 (centres undefined)	inactive
Cn1c2cc(B(O)O)sc2c2cnn(Cc3ccccc3F)c(=O)c21	inactive
CC(C)C(=O)Nc1ccc2c3c(cccc13)CC2	inactive
Cc1ccc(NC(=O)Cn2nnc3sc4c(c3c2=O)CCC(C)C4)cc1 (centres undefined)	inactive
Cc1ccc(N2CCN(C3=NC(=O)/C(=C\c4cccs4)S3)CC2)cc1	22.4 µM (active)
CCC(C)(C)n1nnnc1CN1CCN(c2nc3ccc(C)cc3cc2C#N)CC1	inactive
CN(C)c1cc2c(Nc3ccc4c(cnn4Cc4ccccc4)c3)ncnc2cn1	18.4 µM (active)
CC1CCN(C(=O)c2ccc(CSc3ccc(Cl)cc3)cc2)CC1	inactive
O=C(Nc1cccc(-c2nc3ccccc3o2)c1)c1cccc(Br)c1	inactive
CCCCNC(=O)C1CCC(CNS(=O)(=O)c2ccc(NC(C)=O)cc2)CC1 (centres undefined)	inactive
CN(C)CCN=c1cc(-c2ccccc2)oc2ccc(Cl)cc12	inactive
O=C(Nc1ncc2c(n1)CC(c1ccco1)CC2=O)c1ccc(Cl)cc1 (centres undefined)	inactive
CCOC(=O)/C=C/C(=O)OCC(=O)NC(c1ccccc1)c1ccccc1	inactive
COC(=O)COc1ccc(C2NC(=O)NC(C)=C2C(=O)NCc2ccccc2)cc1OC (centres undefined)	inactive
Cc1ccc(N2CCN(/N=C/c3cccs3)CC2)cc1	inactive
CCN(C(=O)CN1CCN(Cc2ccccc2)CC1)c1c(N)n(Cc2ccccc2)c(=O)[nH]c1=O	inactive

SMILES	Potency
NC1CCN(O)C1=O (centres undefined)	inactive
Cc1nnnn1/C(=C\c1ccccc1)C(=O)OCC(=O)N1CC2(C)CC1CC(C)(C)C2 (centres undefined)	inactive
O=C1Nc2ccccc2/C1=C/c1ccnc2ccccc12	inactive
Cc1ccc(C2C=C(c3ccc(Cl)cc3)Nc3nc(NC(=O)CCC(=O)O)nn32)cc1 (centres undefined)	inactive
COc1ccc(Cl)cc1NS(=O)(=O)c1cccc(C(=O)NC2CCC(O)CC2)c1 (centres undefined)	inactive
O=C(CN1C(=O)S/C(=C\c2ccccc2F)C1=O)NCCCn1ccnc1	inactive
O=S(=O)(NC1CCN(S(=O)(=O)c2ccc3c(c2)OCCO3)CC1)c1c(F)cccc1F	inactive
Cc1ccc(O)c(CNc2nc3ccccc3n2C)c1	inactive
CC(=O)/C(C)=N/O	20.6 µM (active)
CC1(C)CC2CC(C)(CN2c2ncnc3ccc(Br)cc23)C1 (centres undefined)	15.8 µM (active)
Nc1c(C(=O)OCC(=O)Nc2ccc(OC(F)F)cc2)[nH]c(=O)[nH]c1=O	inactive
Cc1ccc(C)c(NS(=O)(=O)c2cc(Br)cnc2N)c1	inactive
CC(C)(C)CC(=O)Nc1nnc(SCC(=O)NCc2cccs2)s1	inactive
CC(=O)OCCOCn1cnn2c(=O)c(Br)c(C)nc12	inactive
O=C(CNc1cccc(S(=O)(=O)N2CCCCC2)c1)Nc1ccccc1F	inactive
Cc1c(C(=O)N2CCCc3ccccc32)oc2ccccc12	inactive
O=C1C=C(c2cccc(Cl)c2O)C[C@@H](c2ccc(F)cc2)C1	11.2 µM (active)
O=C(NCC(c1ccco1)S(=O)(=O)c1cccs1)c1ccc(F)cc1 (centres undefined)	inactive
CCc1c(C)[nH]c(=S)c(C#N)c1C	inactive
Cc1ccc2nnn(Cc3cccc(C(C)(C)C)c3O)c2c1	12.6 µM (active)
CCCCCc1ccc(-c2ccc(OCC)cc2)nc1	inactive
Cc1ccc2c(N)c(C(=O)c3ccccc3)sc2n1	inactive
CCCC(O)(CCC)C(=O)NN(C(=O)CCl)c1cccc(C)c1	inactive
O=C(NC1CCCC1)C1CC(=O)N(c2ccc(F)cc2)C1 (centres undefined)	inactive
O=C1CSC(=O)N1CCOCCN1C(=O)CSC1=O	inactive
COc1cccc(/C=C2\Sc3ccc(C(=O)NCC4CCCO4)cc3N(C)C2=O)c1 (centres undefined)	17.8 µM (active)

SMILES	Potency
COc1ccc(-n2c(SCC(=O)Nc3ccc(Cl)c(C)c3)nc3n[nH]c(C)c3c2=N)cc1	inactive
COc1cc(NC(=O)CSc2nc3nc(C)c(Cc4ccc(C)cc4)c(C)n3n2)cc(OC)c1OC	inactive
CCn1cc(/C=C(\NC(=O)c2ccc(C)cc2)C(=O)NCCN2CCOCC2)c2ccccc21	inactive
CC(/C=C/C1(O)C(C)CC(=O)CC1(C)C)OC1OC(CO)C(O)C(O)C1O (centres undefined)	inactive
COc1ccc([C@H]2CC(=O)C=C(c3ccc(CO)cc3)C2)cc1	inactive
COc1cccc(C(=O)NCCS(=O)(=O)NCC2CCCO2)c1 (centres undefined)	inactive
O=C(/C=C/c1ccccc1)Oc1coc(CSc2ncccn2)cc1=O	inactive
O=C(N/N=C/c1c(Cl)[nH]c2ccccc12)c1sc2ccccc2c1Cl	15.8 µM (active)
CCCCCc1ccc(-c2ccc(C(=O)O)cc2)nc1	15.8 µM (active)
Cc1cccc(NC(c2cccc(F)c2)c2ccc3ccc(C)nc3c2O)n1 (centres undefined)	inactive
CN(C)c1nc(N)nc(CSc2nnnn2-c2cccc3ccccc23)n1	inactive
O=S(=O)(c1cccc(C(F)(F)F)c1)N1CCN(c2cnccn2)CC1	inactive
COc1ccccc1-n1c(-c2ccc(C)cc2)cn2c3c(=O)n(C)c(=O)n(C)c3nc12	inactive
O=C(C(NS(=O)(=O)c1cccc2nsnc12)c1ccccc1)N1CCN(c2ccccn2)CC1 (centres undefined)	inactive
CCc1nc2sc(C(=O)O)c(N)c2c2c1CCCC2	inactive
COc1ccc(CNC(=O)CNC(=O)c2sc3ccccc3c2Cl)cc1OC	inactive
CN(c1ccccc1)S(=O)(=O)c1cc(C(=O)OCC(=O)N2CCN(C(=O)c3ccco3)CC2)ccc1Cl	inactive
Oc1cc2c(cc1O)CN(C(=S)NCCc1ccc(Cl)cc1)CCC2	inactive and 18.4 µM (active)
O=C(COC(=O)c1ccccc1)c1ccc2c(c1)OCCO2	inactive
CC(CN1CCOCC1)OC(=O)c1ccc(C(C)(C)C)cc1 (centres undefined)	inactive
O=C(NCCc1ccc(Cl)cc1)c1cccc(N2CCCC2=O)c1	inactive
CCOc1ccccc1NC(=O)CCn1cnnn1	inactive
Cc1cccc(-c2nc(Nc3ccc(O)cc3)c3ccccc3n2)c1	35.5 µM (active)
COc1ccc(CCNC(=S)N2CCN(S(=O)(=O)c3ccc(Cl)cc3)CC2)cc1	inactive
CN(c1ccccn1)c1ncnc2[nH]ncc12	inactive
C=CCn1nc(-c2ccccc2)c2c(C)onc2c1=O	inactive

SMILES	Potency
Cc1csc(=NC(=O)c2ccccc2)n1CCO	inactive
CCC(C)(C)n1nnnc1C(c1ccc(OC)c(OC)c1)N1CCN(C(=O)c2ccco2)CC1 (centres undefined)	inactive
CC(C)OC(=O)c1c(NC(=O)c2ccco2)sc2c1CCCC2	inactive
CC(=O)Nc1cccc(Nc2nc(-c3cccs3)nc3ccccc23)c1	inactive
CC(=O)Nc1ccc(C(=O)Nc2cccc(S(=O)(=O)NC3=NCCC3)c2)cc1	inactive
Oc1ccc(Cn2cc[nH]c2=S)cc1	inactive
O=C(O)CCN(Cc1ccccc1)S(=O)(=O)c1c(Cl)cccc1Cl	inactive
CCC1=Nc2cc(C(=O)NCCCOC(C)C)ccc2Sc2ccc(C)cc21	inactive
Cn1cc(CCC(=O)NCc2ccc3c(c2)OCO3)c2ccccc21	inactive
CSCCC(NC(=O)c1ccccc1)C(=O)N1CCCCCCC1 (centres undefined)	inactive
C=C(C)C1CC=C(C)/C(=N\NC(=O)CNc2ccccc2OC)C1 (centres undefined)	inactive
CC(=O)NC(c1cccs1)c1cc(Br)c2cccnc2c1O (centres undefined)	inactive
COC(=O)C(C)N=Cc1ccccc1 (centres undefined)	inactive
CCOC(=O)C1=C(c2ccccc2)NC(=O)NC1c1cc(OC)c(OC)cc1OC (centres undefined)	inactive
CCOC(=O)[C@@H]1[C@H]2COc3ccc(Br)cc3[C@H]2N2C(=O)N(c3ccc(Cl)cc3)C(=O)[C@@]12C	inactive
Cc1nc(COc2cc3oc(=O)cc(C)c3cc2Cl)cs1	inactive
Cc1ccc(NC(=O)c2cc([N+](=O)[O-])ccc2Cl)c(O)c1	inactive
CCC(C)(C)n1nnnc1C(c1cccs1)N1CCN(c2nc3ccccc3s2)CC1 (centres undefined)	10 µM (active)
Cc1cc(C)cc(C(=O)OCC(=O)NCCNC(=O)COC(=O)c2cc(C)cc(C)c2)c1	inactive
Nc1ccc(Nc2cc(O)c3ncccc3c2)cc1	inactive
COc1ccc(S(=O)(=O)N2CCN(CC(=O)N3c4ccccc4CC3C)CC2)cc1OC (centres undefined)	inactive
Cc1cccc2cc3c(N)c(C(=O)N4CCCc5ccccc54)sc3nc12	17.8 µM (active)
COc1ccc(OC)c(S(=O)(=O)n2c([N+](=O)[O-])cnc2C)c1	inactive
O=C(NC1CCCC1)C(c1ccco1)N(C(=O)c1ccco1)c1ccc(F)cc1 (centres undefined)	inactive
Cc1cc(C)c(/C=C2\C(=O)Nc3ccccc32)[nH]1	inactive and 16.4 µM (active)
O=C1CN(C(=O)CN2C(=O)NC3(CCCCC3)C2=O)c2ccccc2N1	inactive
